Source: PubChem BioAssay (The Scripps Research Institute Molecular Screening Center)
Rows were chosen to be rich in hits. Some 2.3% of all compounds tested hit in one or more screens of this group.
CHRM1 agonist: human M1 muscarinic receptor agonists, primary screen, Fluo-8 calcium fluorescence, CHO-K1 cells, HTS; Muscarinic acetylcholine receptor M1 (Homo sapiens), P11229; CHO-K1 hM1, agonist mode; 0% DMSO, 100% acetylcholine EC100; activation, % at 3 µM; hit rate 0.33% among 360,000; AID 588814, 2011;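 active means activation above the run's mean compound activation plus 3 SD, cut at about 16% in these data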;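 further: peak over basal fluorescence ratio within a 140 s kinetic read after compound addition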
Target sequence (P11229 whole entry, looked up): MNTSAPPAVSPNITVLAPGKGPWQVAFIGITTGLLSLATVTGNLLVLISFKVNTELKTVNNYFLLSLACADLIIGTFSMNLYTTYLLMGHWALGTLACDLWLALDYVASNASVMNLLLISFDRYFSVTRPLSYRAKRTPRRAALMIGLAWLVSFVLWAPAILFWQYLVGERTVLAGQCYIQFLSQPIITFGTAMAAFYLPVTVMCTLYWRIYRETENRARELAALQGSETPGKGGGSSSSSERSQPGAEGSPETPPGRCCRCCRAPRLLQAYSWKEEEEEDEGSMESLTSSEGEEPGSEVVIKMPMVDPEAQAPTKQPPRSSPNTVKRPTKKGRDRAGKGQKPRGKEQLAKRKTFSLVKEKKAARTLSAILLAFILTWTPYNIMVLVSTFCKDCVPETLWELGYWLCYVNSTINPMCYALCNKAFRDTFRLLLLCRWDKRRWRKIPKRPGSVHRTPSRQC
CHO-K1 Ca antag: M1 antagonist counterscreen hit in parental CHO-K1 cells | ATP-induced calcium, Fluo-8 fluorescence | inhibition, % at 3 µM | hit rate 0.6% among 360,000;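 active means inhibition above a per-plate cutoff, the plate's mean sample inhibition plus 3 SD, cut at about 24% in these data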;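 further: 0% = DMSO plus EC80 ATP and 100% = DMSO alone without ATP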
CHO-K1 Ca PAM: nonselective calcium activators in parental CHO-K1 cells, primary screen, counter-screen for M1 PAM project, cell-based, Fluo-8 calcium fluorescence, full deck, 1536-well; ATP EC20; 0% at ATP EC20, 100% at ATP max; activation, % at 3 µM; hit rate 0.02% among 360,000; AID 602247, 2012;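 active means activation above the run cutoff, the mean activation of all test compounds plus 3 SD, cut at about 40% in these data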;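 further: peak over basal fluorescence ratio in a 140 s read after ATP addition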
M1 PAM: human M1 muscarinic receptor positive allosteric modulators, primary screen, CHO-K1 cells, Fluo-8 calcium fluorescence, 1536-well; Muscarinic acetylcholine receptor M1 (Homo sapiens), P11229; CHO-K1 hM1, ACh EC20; 0% = ACh EC20, 100% = maximal ACh; activation, % at 3 µM; hit rate 0.088% among 360,000; AID 588819, 2011; in the data active means activation above about 19%, passing the limit was not always enough
M1 antag: human M1 muscarinic receptor antagonists, primary screen, CHO-K1 cells, Fluo-8 calcium fluorescence, 1536-well. CHO-K1 hM1, ACh EC80 antagonist. inhibition, % at 3 µM. hit rate 1.3% among 360,000. AID 588852, 2011;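 active means percent inhibition above its own plate's cutoff, namely the mean of that plate's compound wells plus 3 SD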;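 further: peak over basal fluorescence ratio during 140 s after agonist addition; 0% = ACh EC80 plus DMSO and 100% = DMSO alone without agonist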
CHO-K1 Ca ag: counter-screen for M1 agonists: effect in parental CHO-K1 cells | Fluo-8 calcium fluorescence; scaled to maximal ATP response, vehicle zero | activation, % at 3 µM | hit rate 0.48% among 360,000 | AID 602248, 2012; in the data active means activation above about 15%;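 further: untransfected CHO-K1 host cells lacking M1 receptor as counterscreen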
Numbers without * were called inactive; · = no result given.

SMILES	CHRM1 agonist	CHO-K1 Ca antag	CHO-K1 Ca PAM	M1 PAM	M1 antag	CHO-K1 Ca ag
CCN(CC)c1ccc2cc(-c3nc4ccccc4[nH]3)c(=O)oc2c1	279*	8	-14	-38	69*	80*
N#CC1=C(N)OC2=C(C(=O)CC(c3ccccc3)C2)C1c1ccc2c(c1)OCO2 (stereo unspecified)	-13	-9	21	-26	62*	0
CCCCOCCCNC(=O)C[C@@H]1C[C@@]2(C(=O)OCC)CCCC=C2N(Cc2ccc3c(c2)OCO3)C1=O	·	5	-5	·	·	-1
Cc1cnc(CNC(=O)c2ccc3oc(C(C)C)nc3c2)[nH]1	-6	7	-14	5	-5	2
N=C1/C(=C/c2coc3ccccc3c2=O)C(=O)N=C2SC(c3ccco3)=NN12	85*	34*	-11	-26	52*	63*
NC(=O)c1cccc(-c2cnc3c(Nc4cccc(OC(F)(F)C(F)F)c4)nccn23)c1	2	31*	-16	6	-4	0
O=C(NCCCN1CCCC1)c1ccc2c(c1)N(Cc1ccc(F)cc1)C(=O)c1ccccc1S2=O (stereo unspecified)	-5	-15	13	-15	26	0
CC12CC3CC(C1)CC(C(=O)NNC(=O)c1ccncc1)(C3)C2	-8	-12	9	-30	63*	0
CCOC(=O)c1ccc(NC(=O)N2CCN(c3ccccn3)CC2)cc1	-3	12	-5	8	0	2
COc1ccc(C)c2sc(N3CCCC3)nc12	-5	-1	-1	-3	2	0
CCOC(=O)C1=CCC(c2cccc(C)c2)N(S(=O)(=O)c2ccc(C)cc2)C1 (stereo unspecified)	-3	8	11	-7	15	1
CCOc1cccc(-c2ccc3nncn3c2)c1	-3	-5	4	5	-8	0
O=C1NC2c3c(Cl)sc(Cl)c3C(=O)C2O1 (stereo unspecified)	5	-8	4	28*	-28	0
NC(Cc1ccc(F)cc1)c1csc(Nc2ccc(C(=O)c3ccccc3)cc2)n1 (stereo unspecified)	9	-4	14	3	2	5
CCOC(=O)c1c(NC(=O)CSc2n[nH]c(CNc3ccccc3)n2)sc(C)c1C	1	-4	22	18	-12	-1
O=C1NC(c2ccc(F)cc2)Oc2ccccc21 (stereo unspecified)	-2	-7	-5	1	-1	1
CCCn1nnc(NC(=O)c2ccc([N+](=O)[O-])cc2Cl)n1	-11	-1	23	11	-3	15*
O=C(NC(=S)NCCC1=CCCCC1)c1cncc(Br)c1	-8	-8	13	-2	-4	16*
CNc1cccc(-c2c(OC)cccc2OC)n1	-9	-9	20	-2	-3	2
O=C1/C(=C/c2ccccc2F)SC(=S)N1CC(=O)N1CCCCC1c1cccnc1 (stereo unspecified)	-2	-14	0	-4	-5	6
CN(Cc1ccccc1)C(=O)[C@@H]1CCCN1	·	-2	17	·	·	0
CCCn1c(SCC(=O)N2N=C3/C(=C/c4ccc(OC)cc4)CCCC3C2c2ccc(OC)cc2)n[nH]c1=O (stereo unspecified)	9	10	16	-1	21	24*
CCOC(=O)C1(C)CCN1C(=O)Cc1ccc(OC)cc1 (stereo unspecified)	-3	9	-2	8	-11	0
COc1ccc(Br)cc1CSC(=N)N	-13	1	3	-1	0	2
CC12CCC(C(=O)N(Cc3ccccc3)Cc3ccccc3)(OC1=O)C2(C)C (stereo unspecified)	-6	25*	-8	-8	-14	0
SMILES	CHRM1 agonist	CHO-K1 Ca antag	CHO-K1 Ca PAM	M1 PAM	M1 antag	CHO-K1 Ca ag
Cc1nc2c(o1)CCc1ccccc1C2N1CCN(C)CC1 (stereo unspecified)	-7	-15	20	-31	99*	0
N#Cc1ccccc1S(=O)(=O)N1CCN(C(=O)CN(Cc2ccco2)Cc2cccs2)CC1	-5	-5	-6	-7	-2	2
C=CCc1cc(Cl)ccc1OCCCNCCO	-12	3	4	-2	-2	2
Cc1ccc(-c2csc(NC(=O)CSC3=NCCS3)n2)cc1	-6	25*	-6	-10	4	0
O=C(COc1cccnc1[N+](=O)[O-])Nc1ccc2c(c1)OC(F)(F)O2	-8	-1	22	-26	50*	4
O=[N+]([O-])c1cccc(-c2ccn[nH]2)c1	-2	-6	2	31*	-2	1
Cn1nc(C(=O)OCC(=O)NCc2ccc(Cl)cc2Cl)c2ccccc2c1=O	-2	-9	-8	5	0	0
CN(C)CCC1(c2ccccc2)CCN(C)C1=O (stereo unspecified)	-5	2	0	8	-13	0
Cc1ccc(NC(=O)c2ccccc2NS(=O)(=O)c2ccc(Cl)s2)cc1S(=O)(=O)N1CCOCC1	-1	22	0	-9	18	16*
N#CC1=C(N)Oc2n[nH]c(-c3ccccc3)c2C1c1cccnc1 (stereo unspecified)	-3	1	7	5	-8	0
CCOC(=O)c1ccc(N2CCN(c3cc(C)ccc3C)CC2)c(N)c1	-8	-20	-19	0	-4	1
c1ccc(CN2CCN(c3ncccn3)CC2)cc1	-6	2	-16	-1	13	0
CC(=O)Nc1ccc(Nc2ncnc3c2cnn3-c2cccc(C)c2)cc1	-3	-8	7	0	5	0
CCOC(=O)N1CCN(C(=O)c2ccc3c(=O)n(CCOC)c(=O)[nH]c3c2)CC1	-5	12	-8	-8	28*	0
Cc1nn(-c2ccccc2)cc1/C=N/NC(N)=S	5	0	11	31*	-7	0
O=C(Nc1ccc(OC(F)F)cc1)Nc1cccc(C(F)(F)F)c1	1	27*	-1	-19	24*	10
O=C(NC1CCC1)C1CCC(=O)N(Cc2ccc(Cl)cc2)C1 (stereo unspecified)	-5	-8	-11	10	-16	1
